An excerpt weighted towards active compounds, which were near 0.43% of everything screened.
Mm-Cpn inhibitor – inhibitors of Methanococcus maripaludis chaperonin TRiC (MmCpn) | purified Mm-Cpn ATPase, ADP Transcreener TR-FRET | Potency, µM (highest dose often 76.9 µM), for inactives: at the top dose activity, negative = inhibition, hits mostly inhibitors | 0.031% of 330,000 active; active = well fitted curve in the direction sought with a large enough effect; inconclusive = small, poorly fitted or top-dose-only effect, or another doubt; inactive = no such curve, though single readings can be large; an effect the other way counts as inactive or inconclusive; also: potency is read from the fitted curve at half-maximal effect; % is scaled to controls: 0 for no effect and ±100 for the full control effect; nearly all actives have a fitted effect of over 80% in size
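Compound-treated chaperonin, 25 nM final, turns over 10 uM ATP at 37°C for 30 min following a 10 min preincubation; ADP generated competes with ADP-d2 for Eu-cryptate antibody, lowering FRET.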
B2AR arrestin – agonists driving beta-arrestin recruitment to human beta2-adrenergic receptor; beta-arrestin recruitment to beta2AR, cell-based reporter; Potency, µM (highest dose often 46.1 µM), without a hit: at the top dose activation, usual class: activators; 0.02% of 330,000 active; AID 492947; active = well fitted curve in the direction sought with a large enough effect; inconclusive = small, poorly fitted or top-dose-only effect, or another doubt; inactive = no such curve, though single readings can be large; an effect the other way counts as inactive or inconclusive;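 also: potency is read from the fitted curve at half-maximal effect; 0% = DMSO controls and full agonism = EC100 isoproterenol or metaproterenol; nearly all actives have a fitted effect of over 65% in size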
Target sequence (P07550 whole entry, looked up): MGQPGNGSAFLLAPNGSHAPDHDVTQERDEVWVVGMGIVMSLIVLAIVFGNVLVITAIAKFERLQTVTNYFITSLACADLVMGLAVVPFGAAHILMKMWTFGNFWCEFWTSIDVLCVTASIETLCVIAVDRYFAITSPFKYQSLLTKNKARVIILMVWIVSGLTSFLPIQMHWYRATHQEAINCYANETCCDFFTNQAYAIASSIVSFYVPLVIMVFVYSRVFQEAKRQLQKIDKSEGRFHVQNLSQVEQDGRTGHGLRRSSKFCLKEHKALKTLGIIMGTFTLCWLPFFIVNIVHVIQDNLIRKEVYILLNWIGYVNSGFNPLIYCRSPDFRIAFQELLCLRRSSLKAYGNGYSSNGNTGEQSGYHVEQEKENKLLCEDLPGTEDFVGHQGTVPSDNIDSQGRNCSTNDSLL
CCT chaperon mod – cytosolic chaperonin activity modulation | AID 651819 | purified chaperonin ATPase assay, HTRF ADP detection, 30 min | activity change, % (no concentration beside the values), hits read low | 0.3% of 360,000 active; in the data active = activity change below about -30%; also: % is scaled to controls: 0 for no effect and ±100 for the full control effect
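TRiC (40 or 20 nM final, by batch activity) in 30 mM Tris pH 7.4, 100 mM KCl, 5 mM MgCl2, 1 mM DTT was treated with compound at 76 uM single dose, then 10 uM ATP, 30 min at 37 °C. ADP was read by HTRF Transcreener.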
Rango-impB inh – prevents formation of the Rango-importin beta complex. Q14974. Rango CFP/YFP FRET sensor + importin beta, 45 min. Potency, µM (titrated, usually from 92.2 µM), for inactives: at the highest dose inhibition of complex formation. 0.031% of 340,000 active;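 also: potency is read from the fitted curve at half-maximal effect; 0% = DMSO wells and 100% = buffer wells lacking importin beta; nearly all actives have a fitted effect of over 15% in size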
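FRET biosensor (snurportin 1 IBB flanked by EYFP and cerulean), 50 nM, with compound 5 min, then 0.125 microM importin beta in PBS, 1 mM DTT, 0.02% Tween-20, 0.1% BSA. CFP/YFP ratio read after 45 min at room temperature; pre-read flags interference.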
Rango dissoc inh – inhibition of RanGTP-driven Rango-importin beta dissociation; Biochemical FRET Rango-importin beta, RanGTP-induced dissociation; Potency, µM (series often up to 46.1 µM), without a hit: at the top dose activity change, negative = inhibition; 0.071% of 340,000 active; also: potency is read from the fitted curve at half-maximal effect; % of control where 0% means no effect; nearly all actives have a fitted effect of over 45% in size
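Compounds preincubate 5 min with complex of recombinant Rango and importin beta in PBS with 1 mM DTT. Ran (0.6 uM) loaded with 2 mM GTP plus 0.2 uM RCC1 starts dissociation; FRET is recorded 45 min later.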
An asterisk follows results filed as active; [ ] = remark or other dose. Unless noted, calls follow the shape of the full dose curve.

Results for Cc1cc(C(=O)OCC(=O)Nc2cc(C)on2)c2ccccc2n1 ?
Mm-Cpn inhibitor: 0%; B2AR arrestin: 0%; CCT chaperon mod: -35*; Rango-impB inh: -3%; Rango dissoc inh: -2%

Results for CCCC1NC(C(=O)O)Cc2c1[nH]c1ccccc21 (centres undefined) ?
Mm-Cpn inhibitor: inconclusive; B2AR arrestin: 0%; CCT chaperon mod: -1; Rango-impB inh: inconclusive; Rango dissoc inh: inconclusive

Results for COC(=O)c1c(-c2ccc(OC)cc2)sc2ccccc12 ?
Mm-Cpn inhibitor: 35µM*; B2AR arrestin: 3%

Results for Cc1ccc(NC(=O)CNc2cccc(C)c2C)c(C)c1 ?
Mm-Cpn inhibitor: 0%; B2AR arrestin: -1%; CCT chaperon mod: 0; Rango-impB inh: inconclusive; Rango dissoc inh: 10%

How did O=C(O)c1ccccc1/C=N/NC(=S)NCc1ccccc1 do in these assays?
Mm-Cpn inhibitor: 1%; B2AR arrestin: 0%; CCT chaperon mod: -2; Rango-impB inh: 0%; Rango dissoc inh: 11%

How did COC(=O)c1c(-c2ccc(S(C)(=O)=O)cc2)sc2ccc(OC)cc12 do in these assays?
Mm-Cpn inhibitor: inconclusive; B2AR arrestin: 0%; CCT chaperon mod: 2; Rango-impB inh: -6%; Rango dissoc inh: 43%

Results for O=C(c1cnn2c(C(F)(F)F)cc(-c3ccco3)nc12)N1CCCCCC1 ?
Mm-Cpn inhibitor: -11%; B2AR arrestin: -1%; CCT chaperon mod: 0; Rango-impB inh: inconclusive; Rango dissoc inh: inconclusive

What do the screens show for `COc1ccc(-c2noc(CCC(=O)N3CCN(c4ccccc4OC)CC3)n2)cc1`?
Mm-Cpn inhibitor: 1%; B2AR arrestin: -1%; CCT chaperon mod: -39*; Rango-impB inh: 0%; Rango dissoc inh: 0%

How did COc1ccc(NC(=O)CCC(=O)c2cc(C)sc2C)cc1 do in these assays?
Mm-Cpn inhibitor: -4%; B2AR arrestin: 0%; CCT chaperon mod: -43*; Rango-impB inh: 0%; Rango dissoc inh: -8%

What do the screens show for `O=C1C2=C(C(=O)c3ccccc31)C1O[C@](c3ccsc3)(Cc3ccccc31)O2`?
Mm-Cpn inhibitor: 1%[15.4 µM]; B2AR arrestin: 0%[9.22 µM]

Results for O=C(COC(=O)c1cc(=O)[nH]c2ccccc12)c1ccc(Br)cc1 ?
Mm-Cpn inhibitor: 0%; B2AR arrestin: -1%; CCT chaperon mod: -126*; Rango-impB inh: inconclusive; Rango dissoc inh: 0%

What do the screens show for `CNC(=S)N1C2CCCC1CC(NC(=O)c1ccc(C)cc1)C2` (centres undefined)?
CCT chaperon mod: -48*; Rango-impB inh: 1%; Rango dissoc inh: -2%

What do the screens show for `Nc1nonc1C(=O)N/N=C/c1cc2c(cc1Br)OCO2`?
Mm-Cpn inhibitor: 0%; B2AR arrestin: 0%; CCT chaperon mod: -31*; Rango-impB inh: inconclusive; Rango dissoc inh: -28%

What do the screens show for `Cn1c2cc(B(O)O)sc2c2cnn(Cc3c(F)cccc3Cl)c(=O)c21`?
Mm-Cpn inhibitor: -2%; B2AR arrestin: 0%

What do the screens show for `Cc1ccc(NC(=O)c2ccc(S(=O)(=O)N3CCOCC3)cc2)c(C)c1`?
Mm-Cpn inhibitor: -1%; B2AR arrestin: 0%; CCT chaperon mod: 1; Rango-impB inh: 2%; Rango dissoc inh: -2%

How did O=C(COC(=O)/C=C/c1ccc(Cl)cc1Cl)NCCC1=CCCCC1 do in these assays?
Mm-Cpn inhibitor: -1%; B2AR arrestin: 0%; CCT chaperon mod: 0; Rango-impB inh: 1%; Rango dissoc inh: 9%

Results for Cc1ccc(-c2ccnc(-c3ccc(O)cc3)n2)cc1 ?
Mm-Cpn inhibitor: 0%; B2AR arrestin: 0%; CCT chaperon mod: -38*; Rango-impB inh: 2%; Rango dissoc inh: 11%

How did Cc1ccc(C(=O)Nn2cnc3scc(-c4cccs4)c3c2=O)c(O)c1 do in these assays?
Mm-Cpn inhibitor: 0%; B2AR arrestin: -1%; CCT chaperon mod: -47*; Rango-impB inh: -7%; Rango dissoc inh: 18%

How did Cc1ccc2nc(N3CCC(C(=O)NC4CCCCC4)CC3)sc2c1 do in these assays?
Mm-Cpn inhibitor: -2%; B2AR arrestin: -1%; CCT chaperon mod: -2; Rango-impB inh: -4%; Rango dissoc inh: 0%
